Test results published in PubChem BioAssay (NCI).
This is part of a sample that, as a whole, favours compounds with a hit. Of some 83,000 tested, about 20% had one in any assay.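 Step 1: grow cells in 96-well plates. Step 2: add test compound at a single concentration. Step 3: incubate 48 h. Step 4: record percent growth.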 The source made the active and inactive calls. How the source made its calls: active means growth percent below 10; inactive means the rest.

Columns and labels:
Assay in all cases: NCI-60 one-dose screen, 48 h (100 = growth as untreated, 0 = no growth, -100 = all killed)
Conditions in all cases: 10 µM unless noted
[1] = tested on: T-47D breast
[2] = tested on: BT-549 breast
[3] = tested on: MDA-MB-435 melanoma
[4] = tested on: SW-620 colon
[5] = tested on: MCF7 breast
[6] = tested on: HCT-116 colon
[7] = tested on: HCC-2998 colon
[8] = tested on: KM12 colon

Measured: growth

COc1cc(Cn2c(SCC(=O)Nc3cc(OC)c(OC)c(OC)c3)nc3ccccc3c2=O)cc(OC)c1OC
inactive: [1] 77% | [2] 65.2% | [3] 102% | [4] 91.7% | [5] 95.3% | [6] 58.3% | [7] 124% | [8] 99.1%

Cc1ccc(Nc2ncnc3c2sc2ncccc23)cc1
inactive: [1] 95.9% | [2] 111% | [3] 108% | [4] 99.8% | [5] 92.8% | [6] 106% | [7] 103% | [8] 105%

O=C(NCCc1c[nH]c2ccccc12)C1Cc2ccccc2CN1C(=O)c1ccco1 (stereo not given)
inactive: [1] 105% | [2] 102% | [3] 116% | [4] 103% | [5] 90.3% | [6] 102% | [7] 164% | [8] 105%

COc1ccc(/C=C(\C#N)c2ccc([N+](=O)[O-])cc2)c2ccccc12
inactive: [1] 46.9% | [2] 27.9% | [3] 62.6% | [4] 74.4% | [5] 71.8% | [6] 43.4% | [7] 80% | [8] 75.6%

Cc1nc(Nc2cccnc2)sc1C(=O)/C=C/c1ccc(F)cc1
inactive: [1] 30.2% | [5] 14.2% | [7] 83.4% | [8] 11.3%
active: [2] 1.57% | [3] 2.86% | [4] 9.84% | [6] 3.7%

Nc1c(C(=O)Nc2cccc(C(F)(F)F)c2)sc2nc3c(cc12)C(O)CCC3 (stereo not given)
inactive: [1] 17% | [2] 52.9% | [4] 33.1% | [5] 10.2% | [6] 35.2% | [7] 78.8% | [8] 18.1%
active: [3] -16.7%

Cc1ccc(S(=O)(=O)OCC(=O)Nc2ccc(C(=O)O)c(O)c2)cc1
inactive: [1] 106% | [2] 89.2% | [3] 114% | [4] 105% | [5] 105% | [6] 96.2% | [7] 87.6% | [8] 110%

COc1cc(C(=O)N2CCN(C(=O)c3ccco3)CC2)c(N)cc1OCc1ccccc1
inactive: [1] 97.1% | [2] 105% | [3] 113% | [4] 105% | [5] 93.1% | [6] 93.3% | [7] 125% | [8] 103%

CCC1CCc2nc3sc(C(=O)Nc4ccccc4C)c(N)c3cc2C1 (stereo not given)
inactive: [1] 63.6% | [2] 74.7% | [4] 26.9% | [5] 15.2% | [6] 25.5% | [7] 62.2% | [8] 29.6%
active: [3] -38.4%

COc1cc(C(=O)/C=C/c2cc(C(=O)c3cc(OC)c(OC)c(OC)c3)ccc2OC)ccc1N
inactive: [1] 18%
active: [2] -51.3% | [3] 2.47% | [4] -57.3% | [5] 6.6% | [6] -73.8% | [7] -80% | [8] -57.2%

Clc1cccc(Cl)c1Cn1c(-c2cncs2)nc2ccccc21
inactive: [1] 64.5% | [2] 85.1% | [3] 44.5% | [4] 94% | [5] 92.3% | [6] 78.8% | [7] 82.6% | [8] 80.5%

c1cncc(CNc2ccccc2-c2nnc(Nc3ccc4c(c3)OCCO4)o2)c1
active: [3] -20.3% | [6] 9.5% | [7] 9.58% | [8] 3.03%
inactive: [1] 73.6% | [2] 16.6% | [4] 23.2% | [5] 20.9%

CC1(C)OC2COC3(C(=O)O)OC(C)(C)OC3C2O1 (stereo not given)
inactive: [1] 90.2% | [2] 106% | [3] 93.8% | [4] 98.2% | [5] 99.7% | [6] 114% | [7] 97.6% | [8] 98.4%

COc1ccc(NC(=O)CSc2nc3ccccc3c(=O)n2Cc2cc(OC)c(OC)c(OC)c2)cc1
inactive: [1] 84% | [2] 89.1% | [3] 101% | [4] 104% | [5] 93.8% | [6] 89.5% | [7] 109% | [8] 97.7%

COc1cc(NC(=O)CSc2nc3ccc(C)cc3c(=O)n2-c2ccccc2)cc(OC)c1OC
inactive: [1] 81.7% | [2] 79.8% | [3] 47.5% | [4] 87.6% | [5] 91.1% | [6] 87% | [7] 97.5% | [8] 75.1%

COc1ccc(C(=O)c2cc(OC)c(OC)c(OC)c2)cc1/C=C/C(=O)c1ccc(O)cc1
active: [2] 7.62% | [4] -24.1% | [6] -23.2% | [7] -22.4% | [8] 2.74%
inactive: [1] 37.3% | [3] 18.9% | [5] 12.1%

COc1cc(Cn2c(SCC(=O)Nc3ccc(Cl)cc3)nc3ccccc3c2=O)cc(OC)c1OC
inactive: [1] 45.2% | [2] 75.1% | [3] 69.8% | [4] 77.7% | [5] 77.2% | [6] 35.6% | [7] 93.2% | [8] 79.4%

Cc1ccnc2nc(C(=O)OCC(=O)Nc3ccc(-c4ccccc4)cc3)nn12
inactive: [1] 111% | [2] 96.3% | [3] 107% | [4] 109% | [5] 105% | [6] 96% | [7] 105% | [8] 119%

O=C(Nc1ccc(I)cc1)c1cccc([N+](=O)[O-])c1O
active: [1] 9.64% | [2] 4.69% | [5] 7.91% | [6] 8.14%
inactive: [3] 14.2% | [4] 21.7% | [7] 19.9% | [8] 14.1%

CC[C@H](C)[C@H]1NC(=O)[C@@H](N[C@](C)(O)[C@@H](N)CC(C)C)[C@@H](C)OC(=O)[C@H](Cc2ccc(OC)cc2)N(C)C(=O)[C@@H]2CCCN2C(=O)[C@H](CC(C)C)NC(=O)[C@@H](C)C(=O)[C@H](C(C)C)OC(=O)C[C@@H]1O
active: [1] -15.4% | [2] -45.9% | [3] -35.4% | [4] 0.636% | [5] 2.76% | [6] -15.1% | [7] -26.8% | [8] -14.8%

O=Nc1c(-c2c(O)[nH]c3ccc([N+](=O)[O-])cc23)[nH]c2ccc(O)cc12
inactive: [1] 16.8%
active: [2] 4.59% | [3] 9.35% | [4] 3.18% | [5] 2.75% | [6] 2.29% | [7] 8.93% | [8] -33%

CC1Cc2c(N(C)C)ncnc2N(C)c2ccc(O)cc21 (stereo not given)
active: [3] 8.93%
inactive: [1] 89.7% | [2] 88.8% | [4] 63.5% | [5] 73.9% | [6] 79.6% | [7] 88.8% | [8] 59.9%

COc1cc(Cn2c(SCCC(=O)Nc3ccc(F)cc3)nc3ccccc3c2=O)cc(OC)c1OC
inactive: [1] 77.8% | [2] 92.6% | [3] 106% | [4] 97.9% | [5] 91% | [6] 65.3% | [7] 95.7% | [8] 99.3%

COC(=O)c1ccc2nc(-c3cc4ccccc4n3C)n(CCCCOc3cc4c(cc3OC)C(=O)N3CCC[C@H]3C=N4)c2c1
active: [1] 4.1% | [2] -53.6% | [3] -88.6% | [4] -23% | [5] 2.44% | [6] 8.52% | [7] -17.6% | [8] -29.2%

C#CCC1(c2ccc(F)c(F)c2)NS(=O)(=O)c2ccccc21 (stereo not given)
inactive: [1] 85.4% | [2] 110% | [3] 107% | [4] 108% | [5] 94.1% | [6] 95.5% | [7] 102% | [8] 102%
